Results on 29 compounds are retold here after PubChem BioAssay.

The assay in a line: COS7 lysate on small-molecule microarray, probe aHis, 635 nm (AID 1123).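 Also: z-score combines 667nm fluorescence intensity with signal-to-noise per printed compound spot.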 The settings on record: COS7 cell lysate, fluorescence, higher = more signal.
The compound `O=C(O)C1=CC[C@H]2C(=O)N(c3ccccc3)C(=O)[C@@H]12` showed a composite z-score of 1.33.

`CCc1cccc(NC(=O)O[C@H]2[C@H](OC(=O)Nc3ccccc3-c3ccccc3)[C@H](OC(=O)Nc3ccccc3-c3ccccc3)[C@@H](OC)O[C@@H]2CO)c1` returned a composite z-score of 2.04. For `C=C(COC)/C(=C/C[C@@H](OC(C)=O)c1cccc(OCCO)c1)c1cnc2ccccc2c1` the value was 1.12; for `Cc1ccc(S[C@]2(C(=O)NCc3ccccc3)CC(=O)N(Cc3ccccc3C(F)(F)F)[C@@H]2c2ccc(CO)cc2I)cc1`, 1.2; for `COCCOC(=O)N1C(=O)[C@@]2(c3cc(C#CC4(O)CCCCCC4)ccc31)[C@H](C(N)=O)[C@H]1C(=O)O[C@H](c3ccccc3)[C@H](c3ccccc3)N1[C@@H]2c1ccc(OCCO)cc1`, 2.58.

As to `COc1c(C)cc(-c2cc3c(c(CCc4ccccc4)n2)[Si](C(C)C)(C(C)C)O[C@H]3c2ccccc2)cc1C`, the composite z-score is 0.463. For `COC(=O)[C@@]1(Cc2ccc(F)cc2)[C@H]2c3cc(C(=O)N(C)C)n(Cc4cccc5ccccc45)c3C[C@H]2CN1C(=O)c1ccccc1` the value was 4.13; for `CC(C)C[C@@H]1NC(=O)[C@@H]2C[C@H](C(=O)NCCCCCNC(=O)CS)[C@H](c3ccc(O)cc3)N2C1=O`, 2.1. Regarding `C=C[C@@H](CO)NS(=O)(=O)c1ccc(Br)cc1`, the composite z-score was -0.412. For `COC(=O)[C@@]1(Cc2ccc(F)cc2)[C@H]2c3cc(C(=O)N(C)C)n(CCF)c3C[C@H]2CN1C(=O)c1ccccc1` the value was 2.6. For `COC(=O)[C@@]1(Cc2ccccc2)[C@H]2c3cc(C(=O)N(C)C)n(Cc4nc5ccccc5[nH]4)c3C[C@H]2CN1C(=O)c1ccccc1` the value was 3.44. The same measure for `C=C(C(=O)CC[C@@H](OC(=O)c1ccccc1-c1ccccc1C(=O)O)c1ccc(OCCO)cc1)C(C)C`: 0.393.

Turning to `COCCOC(=O)N1C(=O)[C@@]2(c3cc(C#CCCO)ccc31)[C@H](C(=O)N1CCN(c3ncccn3)CC1)[C@H]1C(=O)O[C@H](c3ccccc3)[C@H](c3ccccc3)N1[C@@H]2c1ccc(OCCO)cc1`, the composite z-score worked out at 2.13. The same measure for `O=C1OC[C@@H](c2ccccc2)n2cc(/C=C/c3ccccc3)cc21`: 0.163. For `CCOC(=O)C[C@H]1[C@H](OC(=O)c2cc3ccccc3oc2=O)[C@@H](NC(=O)Cc2ccc(OC)cc2)c2cc(OCCCO)ccc2N1C(=O)Cc1ccc(OC)cc1` the value was 0.638; for `C=CCN1C(=O)[C@@]2(O[C@@H](CCO)[C@H]([Si](C)(C)c3ccc(OC)cc3)[C@H]2C)c2cc(N3CCCCC3=O)ccc21`, 1.17; for `COc1ccc(CCNC(=O)[C@@]2(C)c3ccccc3C(=O)N(Cc3ccc(OC(F)(F)F)cc3)[C@H]2c2ccc(CO)cc2)cc1`, 1.37. For `COC(=O)[C@@]1(Cc2ccccc2)[C@H]2c3cc(C(=O)N(C)C)n(CCF)c3C[C@H]2CN1C(=O)c1ccccc1` the value was 3.26; for `COc1ccc(NN2C(C(O)c3ccc(F)cc3)C=CC3C(=O)N(C4CCCCC4)C(=O)C32)cc1` (centres undefined), 1.39. In turn, `COC(=O)[C@@]1(Cc2ccc(F)cc2)[C@H]2c3cc(C(=O)N(C)C)n(Cc4ccsc4Br)c3C[C@H]2CN1C(=O)c1ccccc1` yielded a composite z-score of 2.95. The same measure for `COc1ccc(NN2C(C(O)c3ccccc3)C=CC3C(=O)N(C4CCCCC4)C(=O)C32)cc1` (centres undefined): 2.67; for `C=CC[C@H](OC(=O)Nc1ccc(SC)cc1)c1ccc(O)c(F)c1`: 0.596. The same measure for `CO[C@H]1O[C@H](CO)[C@@H](OC(=O)CCc2ccccc2)[C@@H]2OC(=O)[C@@H](Cc3ccc4ccccc4c3)C/C=C/C[C@H](Cc3ccc4ccccc4c3)C(=O)O[C@@H]12`: 1.18; for `COC(=O)[C@H](Cc1ccccc1)N1CC(C)(OC)O[C@@H](Cc2ccccc2)[C@H]1/C=C/C1CC1` (some centres undefined): 0.763. The same measure for `C[C@H]1C2[C@H](Cc3ccccc3)NC(=O)[C@]23C(=O)N[C@@H](Cc2ccccc2)C(=O)N2CCC[C@H]2C(=O)NC/C=C/CC/C=C/C3[C@@H]2O[C@]12C` (some centres undefined): 0.501. Regarding `C=C(C(=O)CC[C@@H](OC(=O)c1ccccc1-c1ccccc1C(=O)O)c1cccc(OCCO)c1)C(C)C`, the composite z-score is 0.139. The same measure for `C=C(CCCC)C(=O)CC[C@H](OC(=O)c1ccccc1-c1ccccc1C(=O)O)c1cccc(OCCO)c1`: 0.729.

`C=C(CCCC)/C(=C/C[C@@H](OC(C)=O)c1cccc(OCCO)c1)c1cc(C(=O)OC)ccc1OC` showed a composite z-score of -0.22. The same measure for `CCCCCN1CC=CC23O[C@@H]4/C=C\CCCOC(=O)C4[C@H]2C(=O)N(CCO)[C@@H]3C1=O` (some centres undefined): 2.17.
